Source: PubChem BioAssay (NCI)
This is part of a sample that, as a whole, favours compounds with a hit. Of some 79,000 tested, about 15% had one in any assay. Calls of active or inactive are those of the source. No stated cut-off is given here; in the data, active means growth inhibition above about 70%; inactive means the rest.

Experiments:
[1] = NCI Yeast Anticancer Drug Screen. Data for the rad52 strain (AID 147);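 further: 0% = growth of vehicle-treated control cultures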; conditions: S. cerevisiae rad52 mutant growth inhibition, active compounds read high
How it was run: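 Growth of repair-deficient yeast cells was compared between compound-treated and vehicle-treated cultures to give percent inhibition.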

[2] = NCI Yeast Anticancer Drug Screen. Data for the wt1 strain (AID 149);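 further: 0% = growth of vehicle-treated wt1 cultures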; conditions: S. cerevisiae wt1 strain (SPY 50644) growth inhibition, active compounds read high
How it was run: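 Each compound is tested on wt1 yeast and the loss of growth versus vehicle gives the inhibition value.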

[3] = NCI Yeast Anticancer Drug Screen. Data for the rad50EPP+ strain (AID 151);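 further: 0% = growth of vehicle-treated control cultures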; conditions: S. cerevisiae rad50 mutant strain, active compounds read high
How it was run: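 Measured: growth inhibition of rad50EPP+ yeast. Reference: vehicle-treated controls. Screen uses strains with defined genetic alterations in DNA damage repair or cell cycle control.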

[4] = NCI Yeast Anticancer Drug Screen. Data for the mec2-1 strain (AID 157); conditions: S. cerevisiae mec2-1 strain, active compounds read high
How it was run: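 Compounds were applied to mec2-1 yeast cells. Their growth was then compared with that of vehicle-treated cultures to give growth inhibition.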

[5] = NCI Yeast Anticancer Drug Screen. Data for the rad14 strain (AID 159);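 further: 0% = growth of vehicle-treated control cultures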; conditions: S. cerevisiae rad14 strain growth inhibition, active compounds read high
How it was run: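 Inhibition of growth is reported for a repair-deficient yeast mutant following compound treatment, calculated relative to cultures that received vehicle.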

[6] = NCI Yeast Anticancer Drug Screen. Data for the sgs1 mgt1 strain (AID 161);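 further: 0% = growth of cultures given vehicle only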; conditions: S. cerevisiae sgs1 mgt1 strain, active compounds read high
How it was run: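 Yeast cells carrying a defined DNA-repair defect were exposed to test compounds. Growth inhibition was measured relative to vehicle-treated controls.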

[7] = NCI Yeast Anticancer Drug Screen. Data for the CLN2oe strain (AID 163);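 further: 0% = growth of vehicle-only control cultures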; conditions: S. cerevisiae CLN2oe strain, active compounds read high
How it was run: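 Cells of an engineered yeast line with disturbed cell-cycle regulation are treated with compound. Inhibition of growth is then calculated relative to the vehicle-treated reference.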

[8] = NCI Yeast Anticancer Drug Screen. Data for the cln2 rad14 strain (AID 165);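 further: 0% = growth equal to vehicle treated cultures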; conditions: S. cerevisiae cln2 rad14 strain, active compounds read high
How it was run: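 Strain: cln2 rad14 yeast, altered in cell cycle control and DNA damage repair. Read-out: growth inhibition vs vehicle.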

[9] = NCI Yeast Anticancer Drug Screen. Data for the bub3 strain (AID 167); conditions: S. cerevisiae bub3 mutant strain, active compounds read high
How it was run: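 Mutant yeast screening strain plus compound; vehicle-treated cultures serve as the 0% inhibition reference.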

[10] = NCI Yeast Anticancer Drug Screen. Data for the wt2 strain (AID 169); conditions: S. cerevisiae wt2 strain growth inhibition, active compounds read high
How it was run: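 Growth of compound-treated yeast is measured and expressed as inhibition relative to vehicle-only controls.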

[11] = NCI Yeast Anticancer Drug Screen. Data for the mlh1 strain (AID 171);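 further: 0% = growth of vehicle-treated control cultures of the same strain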; conditions: S. cerevisiae mlh1 strain growth inhibition, active compounds read high
How it was run: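 Test agents were incubated with yeast bearing a defined DNA damage repair or cell cycle control alteration; values are growth inhibition normalised to vehicle-treated cultures.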

[12] = NCI Yeast Anticancer Drug Screen. Data for the sgs1 strain (AID 173);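 further: 0% = growth of vehicle-only control cultures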; conditions: S. cerevisiae sgs1 mutant, active compounds read high
How it was run: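 Strain with an altered DNA repair or cell cycle pathway exposed to compound. Growth then measured. Value = inhibition versus vehicle control.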

[13] = NCI Yeast Anticancer Drug Screen. Data for the mlh1 rad18 strain (AID 175); conditions: S. cerevisiae mlh1 rad18 strain growth inhibition, active compounds read high
How it was run: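 A repair-deficient yeast strain is exposed to test compound, and growth is scored relative to vehicle-treated controls.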

[14] = NCI Yeast Anticancer Drug Screen. Data for the rad18 strain (AID 177); conditions: S. cerevisiae rad18 mutant growth inhibition, active compounds read high
How it was run: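 DNA-repair-defective yeast; compound treatment; growth inhibition scored against vehicle.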

[15] = at 5.0 µM (retest, dose inferred, filed as 0.5)
[16] = at 50.0 µM (retest, dose inferred, filed as 5.0)

Measured: growth inhibition

CN(C)c1ccc(N=Nc2ccccn2)cc1
active: [1]; at 33.0 µM 89% | [1]; at 100.0 µM 94% | [2]; at 33.0 µM 87% | [2]; at 100.0 µM 94% | [3]; at 100.0 µM 85% | [4]; [15] 100% | [4]; [16] 100% | [4]; at 50.0 µM 82.9% | [4]; at 100.0 µM 96% | [5]; at 33.0 µM 95% | [5]; at 100.0 µM 97% | [6]; [16] 98% | [6]; at 50.0 µM 85.6% | [7]; at 33.0 µM 77% | [7]; at 100.0 µM 88% | [8]; [16] 97% | [8]; at 50.0 µM 75.2% | [9]; at 33.0 µM 95% | [9]; [16] 97% | [9]; at 50.0 µM 87.1% | [9]; at 100.0 µM 96% | [10]; at 33.0 µM 86% | [10]; at 100.0 µM 94% | [11]; at 33.0 µM 93% | [11]; at 100.0 µM 96% | [12]; at 33.0 µM 88% | [12]; at 100.0 µM 94% | [13]; [15] 100% | [13]; [16] 100% | [13]; at 50.0 µM 83.2% | [14]; at 33.0 µM 83% | [14]; at 100.0 µM 91%
inactive: [1]; at 1.2 µM -15% | [1]; at 3.7 µM -12% | [1]; at 11.0 µM 15% | [2]; at 1.2 µM -21% | [2]; at 3.7 µM 31% | [2]; at 11.0 µM 29% | [3]; at 1.2 µM -88% | [3]; at 3.7 µM -118% | [3]; at 11.0 µM -85% | [3]; at 33.0 µM 66% | [4]; at 1.2 µM -10% | [4]; at 3.7 µM 20% | [4]; at 11.0 µM 14% | [4]; at 33.0 µM 66% | [5]; at 1.2 µM 12% | [5]; at 3.7 µM 1% | [5]; at 11.0 µM 62% | [6]; [15] -1% | [7]; at 1.2 µM 1% | [7]; at 3.7 µM -17% | [7]; at 11.0 µM 17% | [8]; [15] 41% | [9]; at 1.2 µM -3% | [9]; at 3.7 µM 15% | [9]; [15] 40% | [9]; at 11.0 µM 61% | [10]; at 1.2 µM -27% | [10]; at 3.7 µM -12% | [10]; at 11.0 µM 3% | [11]; at 1.2 µM 33% | [11]; at 3.7 µM 10% | [11]; at 11.0 µM 60% | [12]; at 1.2 µM -6% | [12]; at 3.7 µM 5% | [12]; at 11.0 µM 25% | [14]; at 1.2 µM -16% | [14]; at 3.7 µM -10% | [14]; at 11.0 µM -1%

CC1=CCCC2C1(C)CCC(C)C2(C)Cc1cc(O)ccc1O (stereo not given)
active: [1]; at 11.0 µM 70% | [1]; at 33.0 µM 98% | [1]; at 100.0 µM 93% | [2]; at 33.0 µM 98% | [2]; at 100.0 µM 96% | [3]; at 33.0 µM 86% | [3]; at 100.0 µM 88% | [4]; at 33.0 µM 99% | [4]; [16] 97% | [4]; at 50.0 µM 90.6% | [4]; at 100.0 µM 95% | [5]; at 33.0 µM 98% | [5]; at 100.0 µM 94% | [6]; [16] 97% | [6]; at 50.0 µM 90.5% | [7]; at 33.0 µM 97% | [7]; at 100.0 µM 87% | [8]; [16] 97% | [8]; at 50.0 µM 88.5% | [9]; at 33.0 µM 99% | [9]; [16] 96% | [9]; at 50.0 µM 88.6% | [9]; at 100.0 µM 93% | [10]; at 11.0 µM 98% | [10]; at 33.0 µM 97% | [10]; at 100.0 µM 89% | [11]; at 33.0 µM 98% | [11]; at 100.0 µM 94% | [12]; at 11.0 µM 79% | [12]; at 33.0 µM 99% | [12]; at 100.0 µM 95% | [13]; [15] 83% | [13]; [16] 93% | [13]; at 50.0 µM 88% | [14]; at 33.0 µM 98% | [14]; at 100.0 µM 94%
inactive: [1]; at 1.2 µM 12% | [1]; at 3.7 µM 31% | [2]; at 1.2 µM -5% | [2]; at 3.7 µM 13% | [2]; at 11.0 µM 31% | [3]; at 1.2 µM -6% | [3]; at 3.7 µM 39% | [3]; at 11.0 µM 69% | [4]; at 1.2 µM 5% | [4]; at 3.7 µM 17% | [4]; [15] 46% | [4]; at 11.0 µM 45% | [5]; at 1.2 µM 15% | [5]; at 3.7 µM 15% | [5]; at 11.0 µM 35% | [6]; [15] 39% | [7]; at 1.2 µM -73% | [7]; at 3.7 µM -57% | [7]; at 11.0 µM -91% | [8]; [15] 10% | [9]; at 1.2 µM 9% | [9]; at 3.7 µM 18% | [9]; [15] 44% | [9]; at 11.0 µM 60% | [10]; at 1.2 µM -28% | [10]; at 3.7 µM -7% | [11]; at 1.2 µM -1% | [11]; at 3.7 µM 19% | [11]; at 11.0 µM 38% | [12]; at 1.2 µM 4% | [12]; at 3.7 µM 31% | [14]; at 1.2 µM 1% | [14]; at 3.7 µM 24% | [14]; at 11.0 µM 66%
